Screens from PubChem BioAssay.
D3 antag: antagonists of human D3 dopamine receptor; P35462; D3R cells, DiscoveRx beta-arrestin luminescence, antagonist mode; hits give low values; max response, negative = inhibition, %; 360,000 compounds, 2.5% hits; AID 652054; in the data active means max response below about -50%; inconclusive means no clear call, values can overlap the other calls; further: on the % scale 0 is the no-effect control and ±100 the full control effect
Target sequence (P35462 whole entry, looked up): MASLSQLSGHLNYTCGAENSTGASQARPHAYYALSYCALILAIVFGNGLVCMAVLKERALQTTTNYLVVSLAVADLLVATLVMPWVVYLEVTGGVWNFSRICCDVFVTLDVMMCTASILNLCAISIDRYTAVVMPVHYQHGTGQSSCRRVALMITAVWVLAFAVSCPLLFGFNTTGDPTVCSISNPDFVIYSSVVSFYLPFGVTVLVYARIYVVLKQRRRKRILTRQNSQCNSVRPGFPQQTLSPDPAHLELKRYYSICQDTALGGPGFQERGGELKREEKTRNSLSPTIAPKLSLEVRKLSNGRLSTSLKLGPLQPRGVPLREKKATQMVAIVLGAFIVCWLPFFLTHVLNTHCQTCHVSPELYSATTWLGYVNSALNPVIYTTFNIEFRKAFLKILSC
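Cells plated overnight at 1500 cells/well, then exposed to library compounds with dopamine controls for 90 minutes at 37 degrees C. DiscoveRx reagent added for 30–60 minutes at room temperature; luminescence read, quantitative HTS format.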
KB-V1 cytotox: kills drug-selected multidrug resistant KB-V1 cells; AID 1347076; 400,000 compounds, 3.4% hits; KB-V1 MDR cells viability, CellTiter-Glo, 72 h; Potency, µM (doses to about 46.1 µM), usual class: cytotoxic; further: potency means the concentration at half of the fitted maximal effect; on the % scale 0 is the no-effect control and ±100 the full control effect; nearly all actives have a fitted effect of over 60% in size
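Readout: CellTiter-Glo luminescence, 10 min after addition. Cells: KB-V1 MDR subline, 72 h at 37 degrees C with compound. Analysis: corrected, normalized data fitted to concentration-effect curves.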
KB-3-1 cytotox: kills parental KB-3-1 adenocarcinoma cells. KB-3-1 viability, CellTiter-Glo ATP luminescence, 72 h. Potency, µM (titrated, usually from 46.1 µM), hits mostly cytotoxic. 400,000 compounds, 1.4% hits. AID 1347075; further: potency means the concentration at half of the fitted maximal effect; on the % scale 0 is the no-effect control and ±100 the full control effect; nearly all actives have a fitted effect of over 60% in size
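Luminescent ATP read-out (CellTiter-Glo) measures survival of drug-naive KB-3-1 cells after 72 h compound exposure at 37 °C. Titration series was screened from lowest to highest concentration, with DMSO vehicle plates as background controls.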
MCF10A rereplic: inducers of DNA re-replication in MCF 10A breast cells; MCF 10A DNA re-replication, Hoechst nuclear intensity, 48 h; AID 624296; Potency, µM (doses to about 46.1 µM), for inactives: at the highest dose activity, positive = re-replication, actives largely listed as activators; 350,000 compounds, 2.9% hits; further: potency means the concentration at half of the fitted maximal effect; % of control where 0% means no effect; nearly all actives have a fitted effect of over 50% in size
SW480 rereplic: inducers of DNA re-replication in SW480 colon cancer cells; SW480 DNA re-replication, Hoechst DNA content imaging, 48 h; Potency, µM (top dose mostly 46.1 µM), for inactives: top-dose re-replication activation, usual class: activators; 340,000 compounds, 1.8% hits; AID 624297; further: potency means the concentration at half of the fitted maximal effect; % of control where 0% means no effect; nearly all actives have a fitted effect of over 55% in size
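DNA re-replication was detected as more nuclei of elevated Hoechst intensity after 48 hr exposure to compound (23 nL pinned per well of 250 cells).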
D3 ag: agonists of human D3 dopamine receptor; P35462; D3R DiscoveRx beta-arrestin cells, luminescence, 90 min; max activation, %; 410,000 compounds, 0.58% hits; in the data active means max activation above about 30%; further: 0% is about no effect
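Cells at 1500/well, incubated overnight, then treated with pinned compounds (dopamine as control) for 90 min at 37 degrees C. DiscoveRx reagent added for 30 - 60 minutes at room temperature; luminescence read.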
An asterisk follows results filed as active; i = inactive; ? = inconclusive; / = not tested or not shown. Most compounds without a hit are left out; they make up all but 8.9% or so of the library. Unless noted, the call rests on the fitted dose curve; in most records, active means well fitted curve in the direction sought with a large enough effect; inconclusive means small, poorly fitted or top-dose-only effect, or another doubt; inactive means no such curve, though single readings can be large; an effect the other way counts as inactive or inconclusive.

SMILES	D3 antag	KB-V1 cytotox	KB-3-1 cytotox	MCF10A rereplic	SW480 rereplic	D3 ag
CCS(=O)(=O)N1CC(=O)N(c2ccc(C)c(C)c2)C(C)(C(=O)NC2CCCCCC2)C1 (centres undefined)	/	i	i	/	/	0.7
COc1cccc(CNc2nc3cc(-c4ccc(OC)c(OC)c4)sc3c(=O)n2C)c1	39.3	i	i	/	/	40.2*
COc1ccc(CCN(Cc2nc3ccccc3c(=O)[nH]2)C(=O)c2ccco2)cc1	30.2	20.6µM*	i	9.8%	16.7%	4.6
O=C(O)c1cccc(N/N=C/C2=C(Cl)c3cc(Cl)ccc3SC2)c1	-6.1	?	i	8.2µM*	-1.1%	1.6
CCCCC(CC)CO (centres undefined)	0.0	i	i	6.8%	-68.7%	3.9
O=C(NCc1ccccc1F)c1cccc(S(=O)(=O)NCc2ccccc2)c1	-14.7	/	/	0.0%	3.6%	-9.8
COc1ccc(CCNS(=O)(=O)c2cccc(S(=O)(=O)N3CCCC3)c2)cc1OC	0.0	18.4µM*	i	2.8%	-6.8%	1.1
O=C(c1ccncc1)N(Cc1cc2ccccc2[nH]c1=O)C1CCCCC1	17.2	?	9.2µM*	?	12.3%	0.1
CC1CCCN(CCOCCOc2ccc(Cl)cc2Br)C1 (centres undefined)	-99.6*	16.4µM*	?	23.2%	?	-53.0
COc1cc(Cl)c(CN2CCCC(CO)(Cc3cccc(Cl)c3)C2)cc1OC (centres undefined)	32.4	?	?	?	?	2.5
CCOc1ccccc1NC(=O)Cn1ccn(Cc2ccc(C)cc2)c(=O)c1=O	/	i	i	/	/	-11.6
CCCn1nc(NC(=O)CC)c2cc3cccc(C)c3nc21	31.4	i	i	1.8%	16.4µM*	-1.1
COc1ccc(C)cc1NC(=O)N(C(C)C)C1CCN(C(C)=O)CC1	/	i	i	/	/	4.9
CSc1cccc(NC(=O)/C=C/c2ccccc2)c1	-27.7	i	i	18.8%	-3.4%	-22.2
CCCN1CCN(c2nnc(-n3cccc3C(=O)Nc3ccccc3C(F)(F)F)s2)CC1	/	i	i	/	/	-5.5
CN[C@@H]1[C@@H](O)[C@@H](O[C@@H]2[C@@H](O)[C@H](O[C@H]3O[C@H](CN)[C@@H](O)[C@H](O)[C@H]3O)[C@@H](N)C[C@H]2NC(=O)C(O)CN)OC[C@]1(C)O (some centres undefined)	/	/	/	/	/	6.5
Cc1cn2c(=O)cc(COc3ccccc3NC(=O)c3ccccc3C)nc2s1	/	i	i	/	/	-6.8
Cc1ccc(Cn2c(=N)c(C(=O)NCC3CCCO3)cc3c(=O)n4cccc(C)c4nc32)cc1 (centres undefined)	-14.1	i	i	20.6µM*	8.2µM*	-2.1
c1ccc(N2CC3COc4ccccc4C3=N2)cc1 (centres undefined)	2.3	i	i	13µM*	14.6µM*	7.1
CCc1cccc(-n2nnc(-c3nsc(NC(=O)c4cccc(OC)c4)n3)c2C)c1	/	i	?	/	/	-1.3
CC(=O)NCCNC(=O)c1ccc(Cn2c(=O)[nH]c3ccsc3c2=O)cc1	6.2	i	i	0.9%	-2.4%	16.4
CN(C)CCC(=O)C(Cc1ccccc1)c1ccccc1 (centres undefined)	-111.8*	?	i	4.11µM*	?	-12.7
CN(C)c1ccc(/C=C/c2c([N+](=O)[O-])c(=O)n(C)c(=O)n2C)cc1	-12.3	i	i	-6.3%	-6.2%	4.3
O=C(CSc1nc(-c2ccccc2)cc(C(F)(F)F)n1)NCc1ccco1	11.9	?	?	?	0.5%	-2.0
CCCc1nnc(SCC(=O)N2CCCC(C)C2)n1CCOC (centres undefined)	-57.9*	i	i	5.2%	?	-6.6
